Compound activity as filed in PubChem BioAssay.
The list is not random: actives were taken first. Their share in the collection is about 2.3%.
uPA generation: cell surface uPA generation inhibition; cell surface uPA generation assay, qHTS; 330,000 compounds, 0.31% hits; Potency, µM (titrated, usually from 38.3 µM), hits mostly inhibitors; active = well fitted inhibition curve with a large enough effect; inconclusive = small, poorly fitted or top-dose-only effect; inactive = no such curve, though single readings can be large or run the other way; tested in mouse RAW 264.7 cells; note: nearly all actives have a fitted effect of over 55% in size
aSyn yeast inh: alpha-synuclein toxicity inhibition in yeast; 370,000 compounds, 0.14% hits; AID 652106; Yeast expressing alpha-synuclein, growth rescue, BacTiter-Glo, 24 h; Potency, µM (titrated, usually from 46.1 µM), usual class: activators; note: nearly all actives have a fitted effect of over 65% in size
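Galactose-induced alpha-syn yeast (OD600=0.02, raffinose-pregrown) + pinned cpd, 24 hr, 30 deg C; growth by BacTiter-Glo luminescence. Growth restoration scores as activation.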
FUS yeast rescue: suppressors of FUS proteinopathy in yeast | S. cerevisiae FUS-expressing, growth rescue, OD600, 24 h | Potency, µM (doses to about 76.6 µM), hits mostly activators | 390,000 compounds, 0.24% hits; note: nearly all actives have a fitted effect of over 55% in size
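Read-out: OD at 600 nm after 24hr at 30C, reporting rescue of FUS-induced yeast toxicity. Cells at OD 0.005 in galactose (2%) minimal medium; compounds tested in a dilution series; CP55940 titration from 92uM final as control.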
TDP43 rescue: TDP-43 toxicity inhibition in yeast; TDP-43 expressing yeast growth rescue, BacTiter-Glo, 24 h; Potency, µM (top dose mostly 46.1 µM), most hits filed as activators; 410,000 compounds, 1.8% hits; AID 652104; note: nearly all actives have a fitted effect of over 50% in size
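Galactose-induced TDP-43 yeast, OD600=0.02, compound pinned; 24 hr, 30 deg C; BacTiter-Glo luminescence for growth. Inhibitors of TDP-43 toxicity read as activators.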
Abeta yeast res: A-beta toxicity reversal in yeast; Potency, µM (doses to about 46.1 µM), hits mostly activators; AID 1347071; yeast expressing A-beta42, growth rescue, OD600, 48 h; response scale: 0% DMSO, 100% iron-clioquinol control; 410,000 compounds, 0.063% hits; note: nearly all actives have a fitted effect of over 55% in size
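Growth rescue measured by 600 nm absorbance after 48 h yeast culture at 30 C with compound. Values normalized between DMSO and an equimolar ferric chloride plus clioquinol control.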
BCR signal inh: inhibitors of chronic active B-cell receptor signaling; ABC-DLBCL IkBa-CBG/CBR reporter, luminescence ratio, 4 h; Potency, µM (top dose mostly 46.1 µM), actives largely listed as inhibitors; 340,000 compounds, 0.05% hits; active = well fitted inhibition curve with a large enough effect in the signal ratio, with a control signal flat, not every such curve was filed as active; inconclusive = small, poorly fitted or top-dose-only effect, or effect the other way, or a change in a side signal; the % refers to the signal ratio
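Concentration-response series (up to 46 uM) were applied to TMD8 dual-reporter cells for 4 h at 37C with doxycycline. Green/red ratio, after filter-overlap correction, defined %Activity; red signal alone was normalised to basal cells and zero luminescence.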
Hits are given with their value; n = inactive; u = inconclusive; x = no result shown. Unless noted, calls come from the whole dose curve; as a rule, active = well fitted curve in the direction sought with a large enough effect; inconclusive = small, poorly fitted or top-dose-only effect, or another doubt; inactive = no such curve, though single readings can be large; an effect the other way counts as inactive or inconclusive.

SMILES | uPA generation | aSyn yeast inh | FUS yeast rescue | TDP43 rescue | Abeta yeast res | BCR signal inh
COc1ccc(OC(=O)Nc2ccccc2)cc1 | u | n | n | n | n | u
CCCCOC(=O)COc1cc(C)cc2oc(=O)c3c(c12)CCC3 | n | n | n | u | n | n
COc1cc2c(cc1O)[C@@H]1Cc3ccc(OC)c(O)c3CN1CC2 | 4.5µM | n | n | n | n | u
Cc1cccc(-n2c(/C=C/c3cccc4ccccc34)nc3ccccc3c2=O)c1 | x | x | n | 35µM | n | n
CCCNc1nc(-c2cc(C(=O)Nc3ccccc3)on2)cc(C(C)C)n1 | n | 13µM | n | 18µM | n | x
COc1ccc(-n2c(/C=C\c3ccccc3F)nc3ccccc3c2=O)c(OC)c1 | x | x | u | 35µM | u | n
N[C@@H](Cc1ccc(N(CCCl)CCCl)cc1)C(=O)O | 2.5µM | n | n | u | n | n
COC(=O)c1ccc(N2C(=O)CC(N3CCC(O)(c4ccc(Br)cc4)CC3)C2=O)cc1 (stereo unspecified) | n | n | n | 6.3µM | n | n
Cn1cnc([N+](=O)[O-])c1Sc1ccc([N+](=O)[O-])cc1 | x | n | n | 20µM | n | u
Nc1ccc2ccc3cccc[n+]3c2c1 | n | n | n | n | n | n
C[n+]1c(-c2ccccc2)c2cc(N)ccc2c2ccc(N)cc21 | 7.1µM | n | n | n | n | u
OCCN1C2CCC1CC(O)(c1ccc(F)cc1)C2 (stereo unspecified) | n | n | n | n | n | n
CCCCn1c(O)c(C(C)=NCCCn2ccnc2)c(=O)[nH]c1=O | n | n | n | n | n | u
O=[N+]([O-])c1ccc(C(c2ccc([N+](=O)[O-])cc2)c2ccc([N+](=O)[O-])cc2)cc1 | n | n | n | n | u | x
O/N=C1/C(=C\c2ccccc2)N2CCC1CC2 | x | n | n | n | n | n
CCOC(=O)C1(CCOc2ccccc2)CCN(Cc2ccc(C)s2)CC1 | n | n | u | n | n | n
N#Cc1ccc(C(=O)N2CCN(c3nc4ccc(F)cc4s3)CC2)cc1 | x | x | n | u | n | n
COc1ccc(N2C(=O)CC(N3CC=C(c4ccccc4)CC3)C2=O)cc1 (stereo unspecified) | n | u | n | 22µM | n | n
N#CC1(c2ccccc2)CCN(C2CC(=O)N(c3ccc(F)cc3)C2=O)CC1 (stereo unspecified) | n | n | n | n | n | u
Cc1c(Cl)ccc2sc(N3CCN(C(=O)CCS(=O)(=O)c4ccc(F)cc4)CC3)nc12 | x | x | u | 18µM | n | n
CCn1c(=O)n(CC(=O)N2CCC3(CC2)OCCO3)c(=O)c2ccccc21 | n | n | n | n | n | n
CC[C@]12c3[nH]c4cc(-c5ccco5)ccc4c3CCN1C(=O)[C@@H](CC(=O)NCc1cccc(C(F)(F)F)c1)C[C@@H]2C(=O)N1CCN(C(=O)C2CC2)CC1 | u | n | u | n | n | n
C=CCOC(=O)COc1cc(C)cc2oc(=O)c3c(c12)CCC3 | n | n | u | 14µM | n | n
COC(=O)[C@]12OC[C@]34C([C@@H](O)[C@@H]1O)[C@]1(C)CC(=O)C(O)=C(C)[C@@H]1C[C@H]3OC(=O)[C@H](O)[C@@H]24 (stereo partly specified) | u | n | n | n | n | u
O=C(COc1ccc2ccccc2c1)N1CCN(C2CCN(Cc3ccccc3)CC2)CC1 | n | n | n | n | n | n
COC(=O)c1ccc(N2C(=O)CC(N3CCC(n4c(=O)[nH]c5ccccc54)CC3)C2=O)cc1 (stereo unspecified) | n | n | n | n | n | n
CC(=O)NC(Cc1ccc(N(CCCl)CCCl)cc1)C(=O)O (stereo unspecified) | u | n | n | n | n | n
COc1ccc(OC)c(/C=N/OC(=O)Nc2ccc(Cl)cc2)c1 | n | n | n | 18µM | n | u
CS(=O)(=O)c1ccc(C2=C(CNC(=O)c3cccs3)[C@H]3CC[C@@H](C2)N3Cc2ccco2)cc1 | x | n | n | n | n | x
